The source of these data is PubChem BioAssay (NCI).

This is part of a sample that, as a whole, favours compounds with a hit. Of some 83,000 tested, about 20% had one in any assay.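 In brief: 96-well plates, 48 h treatment, single concentration, percent growth endpoint.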 Unmarked numbers belong to inactive results. Active and inactive are the calls of the source. The calls were made as follows: active = growth percent below 10; inactive = the rest.

Some test systems named below: NCI-H23 lung; NCI-H226 lung; NCI-H322M lung; HOP-62 NSCLC; NCI-H460 lung; HOP-92 NSCLC; NCI-H522 lung; A549/ATCC NSCLC; 786-0 renal; COLO 205 colon; DU-145 prostate; K-562 leukemia; MALME-3M melanoma; MDA-MB-231 breast; RXF 393 renal; SF-268 CNS; SF-295 CNS; SF-539 CNS; UACC-257 melanoma; M14 melanoma.
What all share (assay): NCI-60 one-dose screen, 48 h (100 = growth as untreated, 0 = no growth, -100 = all killed)
Settings in all cases: 10 µM unless noted

As for `CCCc1cc2cc(-n3nc(CC)c4c3CC(C)(C)CC4=O)cc(NC3CCC(O)CC3)c2c(=O)[nH]1` (stereo not given), the growth is 18.3% in the assay on NCI-H23 lung; 13.9% in the assay with NCI-H226 lung; 35.1% in the assay on NCI-H322M lung; 15.4% in the assay with HOP-62 NSCLC; -12.1% (active) in the assay with NCI-H460 lung; -1.33% (active) in the assay with HOP-92 NSCLC. For the same molecule, the growth in the assay with NCI-H522 lung is 17.7%; in the assay on A549/ATCC NSCLC, 25%; with 786-0 renal, -12.4% (active); with COLO 205 colon, 8.47% (active); in the assay with DU-145 prostate it was 40.2%; in the assay on K-562 leukemia, 10.9%. Also, the growth in the assay on MALME-3M melanoma was 8.74% (active); in the assay with MDA-MB-231 breast, 7.65% (active); in the assay with RXF 393 renal, -15.8% (active); with SF-268 CNS, 49.3%; with SF-295 CNS, 28.5%; in the assay with SF-539 CNS, 4.55% (active). Further, the growth in the assay with UACC-257 melanoma is 29.1%; with M14 melanoma, 27.2%.
In the case of `CN1CCN(Cc2ccc(NC(=O)c3cncc(C#Cc4cnc5ccc(NCCO)nn45)c3)cc2C(F)(F)F)CC1`, the growth in the assay on NCI-H23 lung is -40.2% (active); with NCI-H226 lung it was -14% (active); in the assay on NCI-H322M lung it was -15% (active); in the assay with HOP-62 NSCLC, -41.5% (active); in the assay on NCI-H460 lung, -78% (active); in the assay with HOP-92 NSCLC, -27.1% (active). The growth with NCI-H522 lung was -75.8% (active); in the assay on A549/ATCC NSCLC it was 1.34% (active); in the assay on 786-0 renal it was -17.9% (active); with COLO 205 colon, -82.3% (active); in the assay on DU-145 prostate, -2.12% (active); in the assay on K-562 leukemia it was 5.38% (active). The growth is -69.7% (active) in the assay on MALME-3M melanoma; 1.53% (active) in the assay with MDA-MB-231 breast; -74.3% (active) in the assay on RXF 393 renal; -40.9% (active) in the assay with SF-268 CNS; 16.6% in the assay with SF-295 CNS; -74.4% (active) with SF-539 CNS. Also, the growth in the assay on UACC-257 melanoma was -6.58% (active); with M14 melanoma, -70.9% (active).
On to `CCOP(=O)(OCC)OC[C@]12CC[C@@H](C)[C@H](C)C1C1=CC[C@@H]3[C@@]4(C)CCCNC(C)(C)[C@@H]4CC[C@@]3(C)[C@]1(C)CC2` (stereo not given in full), for which the growth in the assay with NCI-H23 lung is 31.7%; in the assay on NCI-H226 lung, 62.5%; in the assay on NCI-H322M lung, 81.7%; with HOP-62 NSCLC it was 65%; in the assay with NCI-H460 lung it was -68.2% (active); in the assay with HOP-92 NSCLC it was 34.8%. Besides, the growth in the assay with NCI-H522 lung was 57.2%; in the assay with A549/ATCC NSCLC it was 18.2%; with 786-0 renal, 14.9%; in the assay with COLO 205 colon, -50.7% (active); in the assay on DU-145 prostate, 1.04% (active); in the assay with K-562 leukemia, -59.7% (active). Further, the growth in the assay on MALME-3M melanoma is 20%; in the assay with MDA-MB-231 breast, 39%; in the assay on RXF 393 renal it was 16.6%; with SF-268 CNS, 37.4%; with SF-295 CNS, 18.6%; in the assay on SF-539 CNS, 60.2%. Besides, the growth in the assay on UACC-257 melanoma is 13.4%; with M14 melanoma, -65.7% (active).
Consider `Cn1cc(-c2cc3ncnc(Nc4ccc(CC(=O)Nc5nc(C(C)(C)C)cs5)cc4)c3s2)cn1`, for which the growth was 47.5% with NCI-H23 lung; 32.9% in the assay on NCI-H226 lung; 43.8% in the assay on NCI-H322M lung; 93.1% in the assay with HOP-62 NSCLC; 54.3% with NCI-H460 lung; 85% in the assay on HOP-92 NSCLC. Moreover, the growth was 36.9% with NCI-H522 lung; 46.4% with A549/ATCC NSCLC; 34.4% in the assay with 786-0 renal; 65.8% in the assay with COLO 205 colon; 38% in the assay on DU-145 prostate; 16.2% in the assay with K-562 leukemia. Besides, the growth is 55.9% in the assay with MALME-3M melanoma; 45.6% in the assay on MDA-MB-231 breast; 26.4% with RXF 393 renal; 56.2% in the assay on SF-268 CNS; 69.6% in the assay with SF-295 CNS; 29.1% in the assay with SF-539 CNS. Also, the growth is 79.1% with UACC-257 melanoma and 41.5% in the assay on M14 melanoma.
Turning to `Cc1cc(C)cc(NC2=C(Cl)C(=O)c3nc(C)ccc3C2=O)c1`, the growth was 22.1% in the assay on NCI-H23 lung; 28.5% in the assay on NCI-H226 lung; 91.7% in the assay with NCI-H322M lung; 101% with HOP-62 NSCLC; 93.1% in the assay on NCI-H460 lung; 118% with HOP-92 NSCLC. Further, the growth in the assay with NCI-H522 lung was 19%; in the assay on A549/ATCC NSCLC it was 73.7%; in the assay with 786-0 renal, 79%; in the assay on COLO 205 colon, 107%; with DU-145 prostate it was 2.27% (active); with K-562 leukemia it was 6.63% (active). In addition, the growth is 76.1% in the assay with MALME-3M melanoma; 53.8% in the assay on MDA-MB-231 breast; 75% in the assay on RXF 393 renal; 85.2% in the assay on SF-268 CNS; 77.2% in the assay on SF-295 CNS; 71.5% with SF-539 CNS. The growth is 30.1% in the assay on UACC-257 melanoma and 72.8% in the assay with M14 melanoma.
For `NC1[C@H]2CN(c3cnc(C(=O)Nc4cc(F)cc5cccnc45)cn3)C[C@@H]12` (stereo not given in full), the growth is 84.5% in the assay with NCI-H23 lung; 85.1% in the assay on NCI-H226 lung; 6.79% (active) with NCI-H322M lung; 82.4% in the assay on HOP-62 NSCLC; 92.1% in the assay with NCI-H460 lung; 24.8% with HOP-92 NSCLC. In addition, the growth in the assay with NCI-H522 lung is 46.6%; in the assay with A549/ATCC NSCLC it was 92.1%; in the assay with 786-0 renal, 75.2%; with COLO 205 colon, 18.5%; with DU-145 prostate, 76.4%; in the assay with K-562 leukemia, 15%. The growth in the assay with MALME-3M melanoma was 57.5%; with MDA-MB-231 breast, 47.8%; in the assay on RXF 393 renal it was 70.6%; with SF-268 CNS, 87.5%; with SF-295 CNS it was 96.4%; in the assay on SF-539 CNS, 76.9%. Moreover, the growth in the assay with UACC-257 melanoma is 97.7%; in the assay with M14 melanoma, 79.3%.
`CN1CCN(c2ccc(Nc3nc(NCCCNS(=O)(=O)c4ccc(F)cc4)c4sccc4n3)cc2)CC1`: the growth in the assay on NCI-H23 lung is 87%; in the assay with NCI-H226 lung, 99.4%; in the assay on NCI-H322M lung, 87.6%; in the assay with HOP-62 NSCLC it was 91.5%; with NCI-H460 lung it was 72%; in the assay with HOP-92 NSCLC, 37.8%. Further, the growth in the assay on NCI-H522 lung was 71%; with A549/ATCC NSCLC, 77.9%; in the assay on 786-0 renal, 3.97% (active); with COLO 205 colon, 50.5%; in the assay with DU-145 prostate, 72.6%; in the assay with K-562 leukemia, 10.4%. Also, the growth in the assay on MALME-3M melanoma is -66.2% (active); with MDA-MB-231 breast it was 43.2%; with RXF 393 renal it was 36.5%; in the assay with SF-268 CNS, 60.3%; with SF-295 CNS it was 32.4%; in the assay with SF-539 CNS, -76% (active). Also, the growth is -28.6% (active) in the assay on UACC-257 melanoma and -21.3% (active) in the assay on M14 melanoma.
With `NC(N)=NS(=O)(=O)c1ccc(N=Nc2c(N)nn(-c3ccc([N+](=O)[O-])cc3[N+](=O)[O-])c2N)cc1`, the growth in the assay on NCI-H23 lung is 98.1%; in the assay on NCI-H226 lung, 93.3%; in the assay on NCI-H322M lung, 92.9%; in the assay with HOP-62 NSCLC, 104%; in the assay on NCI-H460 lung it was 107%; with HOP-92 NSCLC it was 88.2%. The growth was 97.2% with NCI-H522 lung; 103% with A549/ATCC NSCLC; 103% with 786-0 renal; 106% in the assay on COLO 205 colon; 107% in the assay on DU-145 prostate; 87.4% in the assay on K-562 leukemia. Moreover, the growth is 106% in the assay on MALME-3M melanoma; 102% in the assay with MDA-MB-231 breast; 89% in the assay on RXF 393 renal; 100% with SF-268 CNS; 108% in the assay with SF-295 CNS; 95% with SF-539 CNS. The growth in the assay on UACC-257 melanoma is 103%; with M14 melanoma, 102%.
